Screening results: PubChem BioAssay, National Center for Advancing Translational Sciences (NCATS)
Shiga toxin inh: blocks Shiga toxin action in Vero cells. 290,000 tested, 9.2% active. Vero cells, Shiga toxin protein synthesis inhibition reporter. AID 2315. inhibition, % at 38.7 µM; in the data active = inhibition mostly above about 28%, no sharp cut-off; inactive = mostly below about 43%; note: 0% is about no effect
Giardia FBPA inh: inhibitors of Giardia lamblia fructose-1,6-bisphosphate aldolase; A8B2U2; purified Giardia FBPA; Potency, µM (highest dose often 59.6 µM), for the others: at the top dose activity, negative = inhibition, most hits filed as inhibitors; 290,000 tested, 0.71% active; note: potency is the fitted concentration of half-maximal effect; % is set by controls: 0 for no effect and ±100 for the full control effect; nearly all actives have a fitted effect of over 55% in size
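Giardia FBPA (40 nM reagent) was preincubated 10 min at RT with compound (up to 57.5 uM final), then substrate plus GAPDH/TPI/NAD/arsenate coupling system with diaphorase/resazurin was added; resorufin fluorescence (525/598 nm) was read after 20 min.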
NS1 inh: inhibitors of influenza NS1 protein function. Potency, µM (top dose mostly 46.1 µM), for inactives: at the top dose activity, positive = more growth. 270,000 tested, 0.4% active; calls by dose curve; note: potency is the fitted concentration of half-maximal effect; actives are rising curves; nearly all actives have a fitted effect of over 50% in size
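Recovery from NS1-induced slow growth read by OD600 in budding yeast switched to galactose assay medium (pH 6.0, -URA) at 1:100 dilution. Compound 23 nl per well; the matching strain lacking NS1 serves as control.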
CHX counter: counter-screen hit for Shiga toxin inhibitors, cycloheximide; max response, %; AID 2314; cell reporter, cycloheximide protein synthesis inhibition counterscreen; 300,000 tested, 12% active; in the data active = max response mostly above about 13%, no sharp cut-off; inactive = mostly below about 14%; note: read at 38.3 µM for the half of the compounds with a filed dose; 0% is about no effect
LmPK inh: LmPK (Leishmania mexicana) enzyme inhibition; purified LmPK, Kinase-Glo ATP luminescence, 1 h; Potency, µM (top dose mostly 57.5 µM), without a hit: at the highest dose activity change, negative = inhibition, usual class: inhibitors; 290,000 tested, 0.37% active; AID 1721; note: potency is the fitted concentration of half-maximal effect; % is set by controls: 0 for no effect and ±100 for the full control effect
Target sequence (Q27686 whole entry, looked up): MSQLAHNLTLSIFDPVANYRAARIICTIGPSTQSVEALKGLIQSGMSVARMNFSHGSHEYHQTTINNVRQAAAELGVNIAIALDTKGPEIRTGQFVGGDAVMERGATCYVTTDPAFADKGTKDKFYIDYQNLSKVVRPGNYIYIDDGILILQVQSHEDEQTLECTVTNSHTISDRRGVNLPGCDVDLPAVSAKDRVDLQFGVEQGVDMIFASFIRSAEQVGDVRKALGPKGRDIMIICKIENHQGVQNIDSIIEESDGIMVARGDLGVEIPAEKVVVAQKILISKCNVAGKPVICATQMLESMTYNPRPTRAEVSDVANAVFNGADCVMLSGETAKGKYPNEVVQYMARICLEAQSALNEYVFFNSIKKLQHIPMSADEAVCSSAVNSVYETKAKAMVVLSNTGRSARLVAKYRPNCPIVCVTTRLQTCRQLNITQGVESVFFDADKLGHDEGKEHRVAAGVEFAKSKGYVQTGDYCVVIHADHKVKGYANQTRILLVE
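Screened at intermediate enzyme activity to detect both inhibitors and activators: LmPK at 0.1 nM, with a 0.5 nM enzyme column as activation reference. PEP 0.5 mM, ADP 0.1 mM; ATP detected by luminescence after 1 h.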
Active calls of the source: *; [ ] = dose if it differs, or a comment. Most compounds without a hit are left out; they make up all but 14% or so of the library. Unless noted, calls come from the whole dose curve; as a rule, active = well fitted curve in the direction sought with a large enough effect; inconclusive = small, poorly fitted or top-dose-only effect, or another doubt; inactive = no such curve, though single readings can be large; an effect the other way counts as inactive or inconclusive.

COc1cccc(C(=O)N2CCCN(C)CC2)c1OC was read as Shiga toxin inh -1.7, Giardia FBPA inh 0.8%, NS1 inh -2.4%, CHX counter -2.5 and LmPK inh 4.0%.
COC(=O)c1ccc(CSc2nnc(C)s2)cc1 was read as Shiga toxin inh 66.6*, NS1 inh -6.9%, CHX counter 38.1* and LmPK inh -4.2%.
For Cc1cc(/C=N/NC(=O)c2cccc(F)c2)c(C)n1-c1ccccc1 the results were Shiga toxin inh 50.0, Giardia FBPA inh -8.8%, CHX counter 25.4 and LmPK inh -2.9%.
Screening Cc1cnc(NC(=O)c2cccs2)s1 returned Shiga toxin inh 67.3*, Giardia FBPA inh -6.6%, NS1 inh -40.2%, CHX counter 28.8* and LmPK inh -1.6%.
O=C(/C=C/c1ccccc1)OCc1cncs1 was read as Shiga toxin inh 88.5*, Giardia FBPA inh 4.7%, NS1 inh 1.6%, CHX counter 33.3* and LmPK inh -1.4%.
Screening CCCC(=O)Nc1ccc(Nc2ccccc2)cc1 returned Shiga toxin inh 35.4*, Giardia FBPA inh -2.8%, NS1 inh -20.4%, CHX counter 22.8* and LmPK inh -2.0%.
`CNC(=O)C1(C)C=CCN1C(=O)c1ccccc1` (centres undefined) gave Shiga toxin inh -13.9, Giardia FBPA inh 3.2%, NS1 inh 28.4%, CHX counter -2.9 and LmPK inh -3.1%.
`COc1cccc(-c2nn(-c3ccccc3)cc2CNC(C)Cn2cncn2)c1` (centres undefined) gave Shiga toxin inh 111.0*, Giardia FBPA inh 5.1%, NS1 inh -8.2%, CHX counter 33.6* and LmPK inh -26.3%.
Screening COc1cc(C2CC(=O)Oc3ccc(O)cc32)cc(OC)c1OC (centres undefined) returned Shiga toxin inh inactive, Giardia FBPA inh inconclusive and CHX counter 8.8.
`CC(=O)N[C@@H](CSC(=O)[C@]1([C@@H](O)C(C)C)NC(=O)[C@H](C)[C@@H]1O)C(=O)O` gave Shiga toxin inh active, Giardia FBPA inh 5.1%[12.9 µM] and CHX counter 84.7*.
Screening COC(=O)Nc1nnc(-c2ccncc2)s1 returned Shiga toxin inh 5.4, Giardia FBPA inh inconclusive, NS1 inh -35.0%, CHX counter 3.1 and LmPK inh -23.6%.
Screening Cc1ccc(S(=O)(=O)N(CC(=O)NCC2CCCO2)Cc2cccc(C)c2)cc1 (centres undefined) returned Shiga toxin inh 0.3, NS1 inh 6.0%, CHX counter -2.0 and LmPK inh -6.5%.
`O=C(CCNC(=O)c1ccc(Cl)cc1)Nc1ncccc1O` gave Shiga toxin inh -24.4, NS1 inh 5.6%, CHX counter 1.2 and LmPK inh -7.1%.
Screening CC(Oc1ccc2ccc(=O)oc2c1)C(=O)NC(Cc1c[nH]c2ccc(O)cc12)C(=O)O (centres undefined) returned Shiga toxin inh -5.0, Giardia FBPA inh -22.8%, NS1 inh 24.5%, CHX counter -0.7 and LmPK inh -3.5%.
Screening COc1ccc2[nH]c3c(c2c1)CCn1c-3nc2ccccc2c1=O returned Shiga toxin inh 97.4*, Giardia FBPA inh 2.7%, NS1 inh 0.9%, CHX counter 37.6* and LmPK inh -9.0%.
For CC(=O)c1ccc(NC(=S)NCCc2ccc(S(N)(=O)=O)cc2)cc1 the results were Shiga toxin inh 98.6*, Giardia FBPA inh -0.4%, CHX counter 32.0* and LmPK inh -2.4%.
`CC(C)c1ccc(C(=O)CC2(O)C(=O)N(CN3CCOCC3)c3ccccc32)cc1` (centres undefined) gave Shiga toxin inh 64.2*, Giardia FBPA inh 1.6%, NS1 inh -5.7%, CHX counter 38.7* and LmPK inh -1.9%.
CC(=O)c1ccc(NC(=O)NC2CCCc3ccccc32)cc1 (centres undefined) was read as Shiga toxin inh 3.8, Giardia FBPA inh 4.9%, NS1 inh -11.3%, CHX counter 0.5 and LmPK inh -1.1%.
CC(C)CN1C(=O)c2ccc(C(=O)Nc3ccc(OCC(=O)O)cc3)cc2C1=O was read as Shiga toxin inh -13.8, Giardia FBPA inh -2.9%, NS1 inh -2.8%, CHX counter -1.9 and LmPK inh -1.6%.
`Cc1[nH]n(-c2ccccc2)c(=O)c1C=Nc1cccc(F)c1` gave Shiga toxin inh 57.1*, Giardia FBPA inh -8.0%, NS1 inh -1.5%, CHX counter 9.0 and LmPK inh -5.6%.
Screening CCC(C(=O)OC)n1cnc2c(nnn2-c2ccc(C)cc2)c1=O (centres undefined) returned Shiga toxin inh 21.9*, Giardia FBPA inh 9.4%, NS1 inh -4.5%, CHX counter 12.2* and LmPK inh -0.9%.
`O=C(O)CSc1nc2ccccc2[nH]1` gave Shiga toxin inh -3.9, Giardia FBPA inh 3.1%, NS1 inh -6.6%, CHX counter 0.7 and LmPK inh 0.4%.
c1ccc2c(CCNc3ncnc4nc[nH]c34)c[nH]c2c1 was read as Shiga toxin inh 15.0, Giardia FBPA inh -6.8%, NS1 inh -39.4%, CHX counter 14.2 and LmPK inh 2.5%.
For O=c1sc2ccccc2n1COc1ccccc1 the results were Shiga toxin inh 47.8, Giardia FBPA inh 6.6%, NS1 inh 2.0%, CHX counter 14.6 and LmPK inh 1.7%.
Screening Cc1[nH]n(-c2ccccc2)c(=O)c1/C=N/c1ccccn1 returned Shiga toxin inh 5.6, Giardia FBPA inh 0.7%, NS1 inh -4.4%, CHX counter 1.3 and LmPK inh -7.9%.
COc1ccc(C(=O)/C=C/c2ccc(OC)c(O)c2)c(F)c1 was read as Shiga toxin inh 61.4*, Giardia FBPA inh -21.4%, NS1 inh -27.9%, CHX counter 67.8* and LmPK inh -2.7%.
COc1ccc(OCC(=O)Nc2ccc(N3CCN(Cc4ccccc4F)CC3)cc2)cc1 was read as Shiga toxin inh -4.9, Giardia FBPA inh 3.0%, NS1 inh 7.6%, CHX counter -2.2 and LmPK inh 1.6%.
CC(=O)NCCCOc1ccc([N+](=O)[O-])cc1Cl was read as Shiga toxin inh 48.1, Giardia FBPA inh 3.9%, NS1 inh 4.5%, CHX counter 16.5* and LmPK inh -0.9%.
`Cc1ccc(S(=O)(=O)NC(=O)N(C)C2CCCCC2)cc1` gave Shiga toxin inh -2.9, Giardia FBPA inh 2.6%, NS1 inh 1.0%, CHX counter -2.7 and LmPK inh 7.7%.
`CC(=O)Nc1ccc(S(=O)(=O)NCC(=O)OCC(=O)NC(=O)C2CCCCC2)cc1` gave Shiga toxin inh -13.2, Giardia FBPA inh 7.9%, NS1 inh 4.5%, CHX counter 20.9* and LmPK inh -1.9%.
CCC(=O)CC was read as Shiga toxin inh 5.3, Giardia FBPA inh 14.1µM* and CHX counter -7.5.
Screening C#C[C@]1(O)CC[C@H]2[C@H]3CCc4cc(O)ccc4[C@@H]3CC[C@@]21C returned Shiga toxin inh -5.2, Giardia FBPA inh -3.8% and CHX counter -0.7.
OCC[C@@H]1C[C@@H](O)[C@H](O)[C@@]2(CCCc3ccccc3O2)O1 was read as Shiga toxin inh -3.3, Giardia FBPA inh 5.9%, NS1 inh -3.7%, CHX counter 0.6 and LmPK inh 0.3%.
For CCCCc1nc2cc(C(=O)N3CCCC(COC)C3)ccc2o1 (centres undefined) the results were Shiga toxin inh 73.4*, Giardia FBPA inh 8.5%, NS1 inh -26.3%, CHX counter 62.6* and LmPK inh 1.8%.
